In PubChem BioAssay AID1159580 (chemical genetic matrix, 2015):
Where “and” joins values, the source holds several entries; their conditions need not be identical. Equal values may be shown once. Among all 5,500 compounds or so, about 2,000 (36%) were called active. Inconclusive results (about 18%) are left out. No stated cut-off is given here; in the data, active means normalized growth mostly below about 0.91 (no sharp cut-off); inconclusive means no clear call, values can overlap the other calls; inactive means mostly above about 0.92. The list shows a part of the results.

Test: chemical genetic growth profiling, strain panel (AID 1159580);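 further: tested at 20 µM; growth read once vehicle control cultures reached saturation at 30 °C; 1 = growth at the plate median or of vehicle wells; lower values mean less growth of the strain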
Conditions: S. cerevisiae deletion strains, growth OD

Measured: normalized growth

CCCCCCCCCCCC[C@H](C(=O)O)[C@@H](C)C(=O)O
inactive: locus YAL013W, strain DEP1, hits give low values 0.992 | locus YAL021C, strain ccr4, hits give low values 1.02 | locus YAL026C, strain drs2, hits give low values 0.952 | locus YAL030W, strain snc1, hits give low values 0.984 | locus YBL061C, strain skt5, hits give low values 0.982 | locus YBR009C, strain hhf1, hits give low values 0.994 | locus YBR021W, strain FUR4, hits give low values 0.995 | locus YBR023C, strain chs3, hits give low values 0.982 | locus YBR171W, strain sec66, hits give low values 0.936 | locus YBR229C, strain ROT2, hits give low values 0.993 | locus YBR231C, strain swc5, hits give low values 0.986 | locus YBR279W, strain paf1, hits give low values 0.976 | locus YCL011C, strain gbp2, hits give low values 0.995 | locus YCL016C, strain dcc1, hits give low values 0.996 | locus YCL029C, strain bik1, hits give low values 1.02 | locus YCL061C, strain MRC1, hits give low values 0.963 | locus YCL069W, strain vba3, hits give low values 0.975 | locus YCR088W, strain abp1, hits give low values 0.976 | locus YDL005C, strain med2, hits give low values 0.995 | locus YDL035C, strain GPR1, hits give low values 0.995 | locus YDL040C, strain nat1, hits give low values 0.977 | locus YDL074C, strain BRE1, hits give low values 0.986 | locus YDL101C, strain DUN1, hits give low values 1.02 | locus YDL134C, strain PPH21, hits give low values 0.993 | locus YDL185W, strain tfp1, hits give low values 1.03 | locus YDL192W, strain arf1, hits give low values 1.01 | locus YDR001C, strain nth1, hits give low values 0.966 | locus YDR069C, strain doa4, hits give low values 0.999 | locus YDR101C, strain arx1, hits give low values 1.01 | locus YDR137W, strain rgp1, hits give low values 0.929 | locus YDR150W, strain NUM1, hits give low values 0.998 | locus YDR159W, strain sac3, hits give low values 0.902 | locus YDR162C, strain NBP2, hits give low values 1.01 | locus YDR195W, strain ref2 0.98 | locus YDR297W, strain sur2, hits give low values 0.976 | locus YDR318W, strain mcm21, hits give low values 1.02 | locus YDR334W, strain swr1, hits give low values 0.985 | locus YDR335W, strain msn5, hits give low values 0.986 | locus YDR388W, hits give low values 1.01 | locus YDR392W, strain spt3, hits give low values 0.832 | locus YDR502C, strain sam2, hits give low values 1.02 | locus YEL003W, strain gim4, hits give low values 0.995 | locus YEL037C, strain rad23, hits give low values 0.976 | locus YEL061C, strain CIN8 (second series), hits give low values 0.957 | locus YEL061C, strain CIN8, hits give low values 0.988 | locus YER015W, strain faa2, hits give low values 0.985 | locus YER016W, strain bim1, hits give low values 0.984 | locus YER110C, hits give low values 1 | locus YER111C, strain swi4, hits give low values 0.938 | locus YER155C, strain BEM2 (second series), hits give low values 0.874 | locus YER155C, strain BEM2, hits give low values 0.979 | locus YER167W, strain BCK2, hits give low values 1.01 | locus YFR010W, strain ubp6, hits give low values 1.02 | locus YGL078C, strain dbp3, hits give low values 0.98 | locus YGL086W, strain mad1, hits give low values 1.01 | locus YGL167C, strain pmr1, hits give low values 0.943 | locus YGL173C, strain kem1, hits give low values 0.958 | locus YGL227W, strain vid30, hits give low values 0.975 | locus YGL240W, strain doc1, hits give low values 0.979 | locus YGL248W, strain PDE1, hits give low values 1 | locus YGL253W, strain hxk2, hits give low values 0.976 | locus YGR078C, strain PAC10, hits give low values 1.01 | locus YGR135W, strain pre9, hits give low values 1.01 | locus YGR229C, strain SMI1, hits give low values 0.999 | locus YGR252W, strain gcn5, hits give low values 1.05 | locus YHR013C, strain ard1, hits give low values 1.01 | locus YHR027C, strain rpn1, hits give low values 0.984 | locus YHR030C, strain SLT2, hits give low values 0.993 and 0.941 | locus YHR079C, strain IRE1 (second series), hits give low values 1 | locus YHR079C, strain IRE1, hits give low values 0.953 | locus YHR094C, strain hxt1, hits give low values 0.989 | locus YHR129C, strain ARP1, hits give low values 0.989 | locus YHR142W, strain chs7, hits give low values 1.02 | locus YHR200W, strain rpn10, hits give low values 1.02 | locus YIL066C, strain RNR3, hits give low values 0.992 | locus YIL073C, strain SPO22, hits give low values 1.06 | locus YIL125W, strain kgd1, hits give low values 0.997 | locus YIR030C, strain dcg1, hits give low values 1 | locus YJL092W, strain hpr5, hits give low values 0.967 | locus YJL095W, strain BCK1 (second series), hits give low values 0.992 | locus YJL095W, strain BCK1, hits give low values 1.01 and 0.953 | locus YJL115W, strain asf1, hits give low values 0.94 | locus YJL134W, strain LCB3, hits give low values 0.991 | locus YJL154C, strain vps35, hits give low values 0.99 | locus YJL164C, strain tpk1, hits give low values 0.999 | locus YJL166W, strain qcr8, hits give low values 0.992 | locus YJL168C, strain set2, hits give low values 1 | locus YJL187C, strain SWE1 (second series), hits give low values 1 | locus YJL187C, strain SWE1, hits give low values 0.971 | locus YJR043C, strain POL32, hits give low values 0.996 | locus YJR066W, strain TOR1, hits give low values 0.884
active: locus YJL129C, strain trk1, hits give low values 0.797
